The panel holds about 83,000 compounds, 20% with a hit somewhere; the sample as a whole holds those more often.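 The test compound was applied at a single concentration to cells in 96-well plates for 48 hours, and percent growth was recorded.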 Values without a mark were called inactive. Active and inactive are the calls of the source. Rule for the calls: active = growth percent below 10; inactive = the rest.
These compounds were tested on NCI-H322M lung (assay: NCI-60 one-dose screen, 48 h (100 = growth as untreated, 0 = no growth, -100 = all killed)). Settings: 10 µM unless noted.

Structure (SMILES) | growth
C=CCC(=O)N[C@H](/C=C/C(=O)O)Cc1ccc(-c2cc(Cl)cc(Cl)c2)cc1 | 101%
CCN1CCN(c2cc(C)nc(N(CCCNc3ccnc4cc(Cl)ccc34)Cc3cccs3)n2)CC1 | 12%
COC(=O)CCCNc1c(-c2c(O)c(O)cc3c(O)c(-c4c(C)cc5c(-c6nc7ccccn7c6NCCCC(=O)OC)c(O)c(O)cc5c4O)c(C)cc23)nc2ccccn12 | 93.2%
Cn1ncc(Cl)c1-c1cc(C(=O)N[C@H](CN)Cc2ccc(F)c(F)c2)oc1Cl | 18.8%
O=c1[nH]c(N2CCOCC2)nc2scc(-c3ccccc3)c12 | 95%
Cc1cc2c(-c3nc4ccccn4c3NC3CCCCC3)c(O)c(O)cc2c(O)c1-c1c(C)cc2c(-c3nc4ccccn4c3NC3CCCCC3)c(O)c(O)cc2c1O | 54.9%
CC(C)C1CCC(C)C(C2(C#N)C(N)=NC(N)=C2C#N)C1=O (stereo unspecified) | 98.8%
Cc1cc(N2CCCC2)nc(N(CCCNc2ccnc3cc(Cl)ccc23)Cc2ccc3c(c2)OCO3)n1 | 8.23% (active)
[2H]C1([2H])[C@H](C)O[C@H](C)C([2H])([2H])N1c1ccc(NC(=O)c2cccc(-c3ccc(OC(F)(F)F)cc3)c2C)cn1 | 83.4%
Cc1cc2c(-c3nc4ccccn4c3NC34CC5CC(CC(C5)C3)C4)c(O)c(O)cc2c(O)c1-c1c(C)cc2c(-c3nc4ccccn4c3NC34CC5CC(CC(C5)C3)C4)c(O)c(O)cc2c1O | 30.2%
CC[C@H](Nc1ncnc2nc[nH]c12)c1nc2cccc(F)c2c(=O)n1-c1ccccc1 | 42.9%

Source: PubChem BioAssay (NCI)
